Assay results from the supplement of paper PMC4894684.
Counter-ions that a name gives are not always drawn. ± gives the standard deviation of the averaged measurements.

Tested on: Toxoplasma gondii RH (in HFF)
Assay: parasite growth relative to the screen mean (all compounds = 100%); higher = less inhibition of parasite growth
Conditions: 5 µM; 72 h; oxygen 21 %
Procedure, shortened: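 Library compounds (10 mM DMSO stocks) were pin-transferred to 5 µM final onto confluent human foreskin fibroblasts in 96-well plates, then infected within 2 h with RH β-Gal–GFP Toxoplasma (MOI 1:5) and grown 72 h at 21% O2. Parasite number came from a CPRG β-Gal assay against in-plate standard curves. Growth is expressed relative to the screen mean (all compounds = 100%), averaged over two screens. Uninfected host-cell viability was checked by CellTiter-Blue.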

`COc1ccc(S(=O)(=O)N2c3ccc(Cl)cc3[C@](O)(c3ccccc3Cl)[C@@H]2C(=O)N2CCC[C@H]2C(N)=O)cc1OC` and `COc1ccc(Cl)cc1C(=O)NCCc1ccc(S(=O)(=O)NC(=O)NC2CCCCC2)cc1` [Glibenclamide] are within error of each other in parasite growth: 144 ± 26% for the first, 96.4 ± 24% for the second.

Going from `CCCC(=O)Nc1ncnc2c1ncn2[C@@H]1O[C@@H]2COP(=O)(O)O[C@H]2[C@H]1OC(=O)CCC` [Dibutyryl-cAMP, sodium salt] to `COc1cc2c(Nc3ccc(NC(=O)c4ccccc4)cc3)ncnc2cc1OCCCN1CCOCC1`, the parasite growth falls from 125 ± 23% to 17.4 ± 8.7%.

`O=C(O)Cc1cccc(OCCCN(Cc2cccc(C(F)(F)F)c2Cl)CC(c2ccccc2)c2ccccc2)c1` [GW 3965 hydrochloride] and `OC(CN1CCN(c2cccc(Cl)c2)CC1)C(c1ccccc1)c1ccccc1` (stereo not drawn) are within error of each other in parasite growth: 105 ± 15% for the first, 147 ± 28% for the second.

Going from `Cc1cccc(Nc2cc(Cl)nc(SCC(=O)O)n2)c1C` to `COc1cc(OC)c(NC(=O)Nc2cc(C)on2)cc1Cl`, the parasite growth rises from 108.5 ± 0.57% to 135 ± 17%.

`O=C(Nc1ccc(C(F)(F)F)cn1)N1CCN(c2ncccc2C(F)(F)F)CC1` and `Cn1ccc2cc3c(cc21)CCN3C(=O)Nc1cccnc1` are within error of each other in parasite growth: 135 ± 6.2% for the first, 121 ± 17% for the second.

Compared with `Fc1ccc(-c2nc3n(c2-c2ccncc2)CCS3)cc1`, `Nc1ccc(-c2cccc3c(=O)cc(N4CCOCC4)oc23)cc1` is higher in parasite growth: less than 0% for the first, 104 ± 7.9% for the second.

Compared with `N[C@H]1CCN(O)C1=O`, `O=C(O)C1=CCCNC1` [Guvacine hydrochloride] is higher in parasite growth: 94.9 ± 34% for the first, 132.34 ± 0.044% for the second.

Compared with `CC(=O)Nc1ccc(O)cc1` [Acetaminophen], `Cc1ccc(NC2=CC(=O)c3sc(C)nc3C2=O)cc1` [Ryuvidine] is lower in parasite growth: 105 ± 2.7% for the first, less than 0% for the second.

Compared with `Nc1c(Br)cc(Br)cc1CN[C@H]1CC[C@H](O)CC1` [Ambroxol hydrochloride], `COc1cc(N)c(Cl)cc1C(=O)CCC1CCN(CCNS(C)(=O)=O)CC1` is lower in parasite growth: 136 ± 3.2% for the first, 74.1 ± 2.4% for the second.

`C[C@@H]1C[C@H]2[C@@H]3CCC4=CC(=O)C=C[C@]4(C)[C@@]3(F)[C@@H](O)C[C@]2(C)[C@@]1(O)C(=O)CO` [Dexamethasone] and `COC(=O)[C@@H]1[C@H]2C[C@H]3c4[nH]c5ccccc5c4CCN3C[C@@H]2CC[C@@H]1O` [Yohimbine hydrochloride] are within error of each other in parasite growth: 141 ± 12% for the first, 184 ± 33% for the second.

Going from `COc1cc(C[C@H]2C(=O)OC[C@@H]2Cc2ccc(OC)c(OC)c2)ccc1O` [Arctigenin] to `COc1ccc(CCN(C)CCCN2CCc3cc(OC)c(OC)cc3CC2=O)cc1OC` [Zatebradine hydrochloride], the parasite growth falls from 125 ± 10% to 103 ± 1.8%.

`COC(=O)C1=C(C)NC(C)=C(C(=O)OC)C1c1ccccc1[N+](=O)[O-]` [Nifedipine] and `COC(=O)c1c(-c2cc(OC)c(OC)c(OC)c2)c2ccnc(OCc3ncccn3)c2c(=O)n1Cc1ccnc(C)c1` [T 0156 hydrochloride] are within error of each other in parasite growth: 110 ± 36% for the first, 89.9 ± 14% for the second.

`CN(C)CCCC1(c2ccc(F)cc2)OCc2cc(C#N)ccc21` (stereo not drawn) [Citalopram hydrobromide] and `CC1(C)Oc2ccc(C#N)cc2[C@H](N2CCCC2=O)[C@H]1O` [Cromakalim] are within error of each other in parasite growth: 122 ± 3.6% for the first, 127 ± 5.1% for the second.

First: O=C(O)c1ccc2cc(-c3ccc(O)c(C45CC6CC(CC(C6)C4)C5)c3)ccc2c1
Second: CCCCCCCCc1ccc(-c2ccc(C(=O)O)cc2)cc1
The parasite growth of the first is higher: 181 ± 36% for the first, 111 ± 17% for the second.

`N#C/C(=C\c1ccc(O)c(O)c1)C(=O)OCCc1cccs1` and `C=CCN1CCc2cc(O)c(O)cc2C(c2ccccc2)C1` (stereo not drawn) are within error of each other in parasite growth: 132 ± 15% for the first, 135 ± 1.6% for the second.

`COC(=O)[C@H]1[C@H]2C[C@@H]3c4[nH]c5cc(OC)ccc5c4CCN3C[C@H]2C[C@@H](OC(=O)c2cc(OC)c(OC)c(OC)c2)[C@@H]1OC` [Reserpine] and `CC(C)C[C@H](NC(=O)N1CCCCCC1)C(=O)N[C@H](Cc1cn(C)c2ccccc12)C(=O)N[C@H](Cc1ccccn1)C(=O)O` are within error of each other in parasite growth: 78.4 ± 47% for the first, 98.9 ± 45% for the second.

Going from `NC(N)=Nc1ccc(Cl)cc1` [4-Chlorophenylguanidine hydrochloride] to `Clc1ccc(CCCOCCCN2CCCCC2)cc1`, the parasite growth falls from 125 ± 3.5% to 45.7 ± 21%.

Going from `Cc1ccc(C(=O)Cn2c3c(sc2=N)CCCC3)cc1` [Pifithrin- α hydrobromide] to `Nc1ncnc2nc(-c3ccc(N4CCOCC4)nc3)cc(-c3cccc(Br)c3)c12` [ABT 702 dihydrochloride], the parasite growth falls from 130 ± 1.9% to 100 ± 9.5%.

Compared with `CC(C)NC[C@@H](O)COc1cccc2ccccc12` [(R)-(+)-Propranolol hydrochloride], `NS(=O)(=O)c1cc2c(cc1Cl)NC(C1CC3C=CC1C3)NS2(=O)=O` (stereo not drawn) [Cyclothiazide] is higher in parasite growth: 87.15 ± 0.86% for the first, 118 ± 1.8% for the second.
